# In PMC7862700, “An all-to-all approach to the identification of sequence-specific readers for epigenetic DNA modifications on cytosine”:
# What was measured:
# Test in all cases: DAPPL (digital affinity profiling via proximity ligation, sequencing); 10 mM Tris-HCl pH 7.5, 50 mM NaCl, 1 mM DTT, 4% glycerol, room temperature, 30 min; GST-TFs on glutathione beads, 16-mer random dsDNA library, 0.1% formaldehyde crosslink after washing; high values mean tight binding
# FEV = molecular target: T1, FEV (Homo sapiens, UniProt Q99581 1-238); settings: protein: recombinant; tags: N-terminal GST; dsDNA, one strand shown
# T1 sequence: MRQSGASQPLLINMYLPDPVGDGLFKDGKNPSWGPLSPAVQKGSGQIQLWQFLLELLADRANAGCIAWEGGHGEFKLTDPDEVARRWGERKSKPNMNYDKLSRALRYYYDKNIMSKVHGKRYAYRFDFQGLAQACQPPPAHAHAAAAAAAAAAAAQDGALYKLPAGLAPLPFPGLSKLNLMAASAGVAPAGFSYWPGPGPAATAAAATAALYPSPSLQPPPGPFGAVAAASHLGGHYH
# How it was run: (§1)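 Human transcription factors carrying a GST fusion were produced in yeast, bound to glutathione beads, tagged with DNA barcodes and pooled together with a tag-only sample. Each pool was held with 200 nmole of a random double-stranded 16-mer DNA library in Tris/NaCl/DTT/glycerol buffer for 30 min at room temperature, then washed, crosslinked in 0.1% formaldehyde, proximity-ligated with BsaI/T4 ligase (1 h, 37 °C), PCR-amplified and sequenced on an Illumina NextSeq500. Binding signal is the read frequency of each hexamer for a given factor divided by its frequency in the tag-only sample.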
# ETV5 = ETV5 (Homo sapiens, UniProt P41161 1-510); settings: protein: recombinant; tags: N-terminal GST; dsDNA, one strand shown
# Sequence of ETV5 (P41161 whole entry): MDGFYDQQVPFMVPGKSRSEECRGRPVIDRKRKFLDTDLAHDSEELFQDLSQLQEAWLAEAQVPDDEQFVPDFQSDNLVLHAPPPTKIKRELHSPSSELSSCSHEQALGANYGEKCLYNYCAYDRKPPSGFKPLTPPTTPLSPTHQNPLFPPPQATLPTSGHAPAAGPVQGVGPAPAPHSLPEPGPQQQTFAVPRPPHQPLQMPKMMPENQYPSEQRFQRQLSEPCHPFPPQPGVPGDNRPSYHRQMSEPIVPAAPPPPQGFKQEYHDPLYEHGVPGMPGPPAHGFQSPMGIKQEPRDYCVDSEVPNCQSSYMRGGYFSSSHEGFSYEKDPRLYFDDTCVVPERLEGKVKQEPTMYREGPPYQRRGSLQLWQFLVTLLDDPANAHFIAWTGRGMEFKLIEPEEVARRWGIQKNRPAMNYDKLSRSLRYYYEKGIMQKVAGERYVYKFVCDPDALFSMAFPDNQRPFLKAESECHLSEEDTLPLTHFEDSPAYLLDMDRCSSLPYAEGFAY
# How it was run: as §1
# HSF1 = HSF1 (Homo sapiens, UniProt Q00613 1-529); settings: protein: recombinant; tags: N-terminal GST; chain copies: 3; dsDNA, one strand shown
# Sequence of HSF1 (Q00613 whole entry): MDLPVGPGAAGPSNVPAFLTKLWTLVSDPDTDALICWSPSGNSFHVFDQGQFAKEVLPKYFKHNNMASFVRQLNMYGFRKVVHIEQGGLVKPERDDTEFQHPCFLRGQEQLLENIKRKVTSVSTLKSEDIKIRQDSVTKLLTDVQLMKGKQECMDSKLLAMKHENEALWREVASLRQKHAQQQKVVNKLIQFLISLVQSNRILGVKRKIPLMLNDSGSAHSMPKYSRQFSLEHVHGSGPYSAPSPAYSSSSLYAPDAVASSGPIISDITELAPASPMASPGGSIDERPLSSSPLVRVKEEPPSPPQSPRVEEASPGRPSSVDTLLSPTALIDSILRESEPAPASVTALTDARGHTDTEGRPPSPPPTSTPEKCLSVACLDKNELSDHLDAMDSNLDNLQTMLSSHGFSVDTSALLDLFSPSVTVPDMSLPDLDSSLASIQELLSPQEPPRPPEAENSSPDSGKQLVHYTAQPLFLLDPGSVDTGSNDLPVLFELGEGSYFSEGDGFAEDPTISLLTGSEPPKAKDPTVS
# How it was run: as §1
# SPIC = molecular target: T2, SPIC (Homo sapiens, UniProt Q8N5J4 1-248); settings: protein: recombinant; tags: N-terminal GST; dsDNA, one strand shown
# T2 sequence: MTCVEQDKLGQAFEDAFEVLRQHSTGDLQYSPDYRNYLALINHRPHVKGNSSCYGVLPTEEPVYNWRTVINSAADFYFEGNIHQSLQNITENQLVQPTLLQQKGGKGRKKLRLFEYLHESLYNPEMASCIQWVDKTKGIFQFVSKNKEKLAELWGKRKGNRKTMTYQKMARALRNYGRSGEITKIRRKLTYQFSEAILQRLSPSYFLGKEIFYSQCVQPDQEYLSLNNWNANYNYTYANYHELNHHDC
# How it was run: as §1
# ELF4 = ELF4 (Homo sapiens, UniProt Q99607 1-663); settings: protein: recombinant; tags: N-terminal GST; dsDNA, one strand shown
# Sequence of ELF4 (Q99607 whole entry): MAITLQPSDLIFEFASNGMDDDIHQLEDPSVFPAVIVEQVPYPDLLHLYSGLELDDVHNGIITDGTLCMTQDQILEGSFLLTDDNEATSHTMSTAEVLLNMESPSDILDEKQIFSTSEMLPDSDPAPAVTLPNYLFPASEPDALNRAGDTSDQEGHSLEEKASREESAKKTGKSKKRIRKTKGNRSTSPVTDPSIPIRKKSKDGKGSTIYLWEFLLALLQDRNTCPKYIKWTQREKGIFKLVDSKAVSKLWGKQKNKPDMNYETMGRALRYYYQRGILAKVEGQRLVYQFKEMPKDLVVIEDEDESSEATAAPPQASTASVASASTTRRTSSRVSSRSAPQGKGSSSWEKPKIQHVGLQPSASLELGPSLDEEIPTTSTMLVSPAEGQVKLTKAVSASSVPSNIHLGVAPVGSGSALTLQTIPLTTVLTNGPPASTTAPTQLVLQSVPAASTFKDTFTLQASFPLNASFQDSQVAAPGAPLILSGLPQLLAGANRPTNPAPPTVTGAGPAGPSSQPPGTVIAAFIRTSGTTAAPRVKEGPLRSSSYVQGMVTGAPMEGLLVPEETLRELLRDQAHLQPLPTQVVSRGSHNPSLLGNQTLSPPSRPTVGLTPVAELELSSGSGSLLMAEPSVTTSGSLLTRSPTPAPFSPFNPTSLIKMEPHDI
# How it was run: as §1
# ELK4 = molecular target: T3, ELK4 (Homo sapiens, UniProt P28324-2 1-405); settings: protein: recombinant; tags: N-terminal GST; dsDNA, one strand shown
# T3 sequence: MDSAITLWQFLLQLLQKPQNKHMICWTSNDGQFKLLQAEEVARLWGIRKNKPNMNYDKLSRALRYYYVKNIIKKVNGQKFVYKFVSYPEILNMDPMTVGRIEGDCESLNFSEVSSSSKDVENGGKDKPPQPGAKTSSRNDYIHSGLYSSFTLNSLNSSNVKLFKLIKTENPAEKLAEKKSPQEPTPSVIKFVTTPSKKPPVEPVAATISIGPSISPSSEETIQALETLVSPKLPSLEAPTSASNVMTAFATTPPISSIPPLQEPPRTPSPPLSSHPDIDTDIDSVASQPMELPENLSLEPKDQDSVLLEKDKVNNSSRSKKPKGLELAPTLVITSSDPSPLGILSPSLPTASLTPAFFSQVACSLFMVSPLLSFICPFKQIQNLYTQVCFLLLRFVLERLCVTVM
# How it was run: as §1
# ETV2 = molecular target: T4, ETV2 (Homo sapiens, UniProt O00321 1-342); settings: protein: recombinant; tags: N-terminal GST; dsDNA, one strand shown
# T4 sequence: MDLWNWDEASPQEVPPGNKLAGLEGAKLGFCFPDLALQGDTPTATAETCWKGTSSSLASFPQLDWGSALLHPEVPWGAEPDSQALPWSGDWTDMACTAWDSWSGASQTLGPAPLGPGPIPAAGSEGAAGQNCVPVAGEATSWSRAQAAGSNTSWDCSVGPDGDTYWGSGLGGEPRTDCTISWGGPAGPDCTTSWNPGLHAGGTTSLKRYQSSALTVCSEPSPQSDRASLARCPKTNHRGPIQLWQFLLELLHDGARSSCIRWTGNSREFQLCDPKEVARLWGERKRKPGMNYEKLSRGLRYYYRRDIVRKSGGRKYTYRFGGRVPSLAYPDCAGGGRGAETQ
# How it was run: as §1
# ELF3 = molecular target: T5, ELF3 (Homo sapiens, UniProt P78545 1-371); settings: protein: recombinant; tags: N-terminal GST; dsDNA, one strand shown
# T5 sequence: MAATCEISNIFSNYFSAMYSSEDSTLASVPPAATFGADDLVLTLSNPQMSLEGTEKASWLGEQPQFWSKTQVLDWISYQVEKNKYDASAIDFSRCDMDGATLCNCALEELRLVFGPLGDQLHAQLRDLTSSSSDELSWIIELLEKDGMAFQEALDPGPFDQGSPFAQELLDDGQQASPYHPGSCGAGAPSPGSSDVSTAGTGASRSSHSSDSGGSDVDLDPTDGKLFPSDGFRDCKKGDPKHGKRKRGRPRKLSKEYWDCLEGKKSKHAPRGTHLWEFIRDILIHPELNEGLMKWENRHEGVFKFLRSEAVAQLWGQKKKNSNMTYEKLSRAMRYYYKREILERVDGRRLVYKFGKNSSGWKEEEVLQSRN
# How it was run: as §1
# CRX = CRX (Homo sapiens, UniProt O43186 1-299); settings: protein: recombinant; tags: N-terminal GST; dsDNA, one strand shown
# Sequence of CRX (O43186 whole entry): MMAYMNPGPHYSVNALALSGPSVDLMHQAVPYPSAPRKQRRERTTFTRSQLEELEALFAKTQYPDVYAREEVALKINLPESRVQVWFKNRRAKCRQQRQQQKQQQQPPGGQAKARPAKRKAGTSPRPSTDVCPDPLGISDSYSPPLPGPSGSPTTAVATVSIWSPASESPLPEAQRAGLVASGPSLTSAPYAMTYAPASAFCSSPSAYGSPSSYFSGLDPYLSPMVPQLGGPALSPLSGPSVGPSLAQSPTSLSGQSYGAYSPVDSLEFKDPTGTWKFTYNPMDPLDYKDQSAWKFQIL
# How it was run: as §1
# ETV1 = ETV1 (Homo sapiens, UniProt P50549 1-477); settings: protein: recombinant; tags: N-terminal GST; dsDNA, one strand shown
# Sequence of ETV1 (P50549 whole entry): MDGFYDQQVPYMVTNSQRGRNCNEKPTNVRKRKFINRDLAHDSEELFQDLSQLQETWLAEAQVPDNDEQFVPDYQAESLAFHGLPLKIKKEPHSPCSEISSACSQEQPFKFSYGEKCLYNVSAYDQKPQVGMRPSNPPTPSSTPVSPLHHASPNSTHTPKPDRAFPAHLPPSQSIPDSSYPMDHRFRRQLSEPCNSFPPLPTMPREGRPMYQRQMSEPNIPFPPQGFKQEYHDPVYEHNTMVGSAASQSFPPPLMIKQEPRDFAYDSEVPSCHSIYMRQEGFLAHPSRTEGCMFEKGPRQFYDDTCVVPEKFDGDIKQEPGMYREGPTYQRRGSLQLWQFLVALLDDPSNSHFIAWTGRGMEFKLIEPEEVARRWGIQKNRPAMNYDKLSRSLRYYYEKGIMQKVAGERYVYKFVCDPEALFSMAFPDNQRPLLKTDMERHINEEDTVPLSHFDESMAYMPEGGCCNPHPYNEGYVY
# How it was run: as §1
Sequence,binding signal (FEV),binding signal (ETV5),binding signal (HSF1),binding signal (SPIC),binding signal (ELF4),binding signal (ELK4),binding signal (ETV2),binding signal (ELF3),binding signal (CRX),binding signal (ETV1)
GTAATA,"1.11 fold enrichment (6-mer frequency, TF over GST control)","1.13 fold enrichment (6-mer frequency, TF over GST control)","1.24 fold enrichment (6-mer frequency, TF over GST control)","1.27 fold enrichment (6-mer frequency, TF over GST control)","1.16 fold enrichment (6-mer frequency, TF over GST control)","1.27 fold enrichment (6-mer frequency, TF over GST control)","1.09 fold enrichment (6-mer frequency, TF over GST control)","1.22 fold enrichment (6-mer frequency, TF over GST control)","1.52 fold enrichment (6-mer frequency, TF over GST control)","1.13 fold enrichment (6-mer frequency, TF over GST control)"
AACTCG,"1.32 fold enrichment (6-mer frequency, TF over GST control)","1.29 fold enrichment (6-mer frequency, TF over GST control)","1.4 fold enrichment (6-mer frequency, TF over GST control)","1.58 fold enrichment (6-mer frequency, TF over GST control)","1.37 fold enrichment (6-mer frequency, TF over GST control)","1.29 fold enrichment (6-mer frequency, TF over GST control)","1.37 fold enrichment (6-mer frequency, TF over GST control)","1.29 fold enrichment (6-mer frequency, TF over GST control)","1.3 fold enrichment (6-mer frequency, TF over GST control)","1.3 fold enrichment (6-mer frequency, TF over GST control)"
AGTATT,"1.14 fold enrichment (6-mer frequency, TF over GST control)","1.2 fold enrichment (6-mer frequency, TF over GST control)","1.35 fold enrichment (6-mer frequency, TF over GST control)","1.22 fold enrichment (6-mer frequency, TF over GST control)","1.16 fold enrichment (6-mer frequency, TF over GST control)","1.17 fold enrichment (6-mer frequency, TF over GST control)","1.07 fold enrichment (6-mer frequency, TF over GST control)","1.17 fold enrichment (6-mer frequency, TF over GST control)","1.57 fold enrichment (6-mer frequency, TF over GST control)","1.19 fold enrichment (6-mer frequency, TF over GST control)"
GACCTT,"1.6 fold enrichment (6-mer frequency, TF over GST control)","1.55 fold enrichment (6-mer frequency, TF over GST control)","1.52 fold enrichment (6-mer frequency, TF over GST control)","1.74 fold enrichment (6-mer frequency, TF over GST control)","1.73 fold enrichment (6-mer frequency, TF over GST control)","1.61 fold enrichment (6-mer frequency, TF over GST control)","1.63 fold enrichment (6-mer frequency, TF over GST control)","1.49 fold enrichment (6-mer frequency, TF over GST control)","1.31 fold enrichment (6-mer frequency, TF over GST control)","1.48 fold enrichment (6-mer frequency, TF over GST control)"
CATTTT,"1.19 fold enrichment (6-mer frequency, TF over GST control)","1.23 fold enrichment (6-mer frequency, TF over GST control)","1.19 fold enrichment (6-mer frequency, TF over GST control)","1.18 fold enrichment (6-mer frequency, TF over GST control)","1.32 fold enrichment (6-mer frequency, TF over GST control)","1.32 fold enrichment (6-mer frequency, TF over GST control)","1.35 fold enrichment (6-mer frequency, TF over GST control)","1.21 fold enrichment (6-mer frequency, TF over GST control)","1.04 fold enrichment (6-mer frequency, TF over GST control)","1.24 fold enrichment (6-mer frequency, TF over GST control)"
TATAAT,"1.16 fold enrichment (6-mer frequency, TF over GST control)","1.17 fold enrichment (6-mer frequency, TF over GST control)","1.82 fold enrichment (6-mer frequency, TF over GST control)","1.1 fold enrichment (6-mer frequency, TF over GST control)","1.13 fold enrichment (6-mer frequency, TF over GST control)","1.25 fold enrichment (6-mer frequency, TF over GST control)","1.3 fold enrichment (6-mer frequency, TF over GST control)","1.27 fold enrichment (6-mer frequency, TF over GST control)","2.69 fold enrichment (6-mer frequency, TF over GST control)","1.15 fold enrichment (6-mer frequency, TF over GST control)"
CTCAAC,"1.32 fold enrichment (6-mer frequency, TF over GST control)","1.3 fold enrichment (6-mer frequency, TF over GST control)","1.1 fold enrichment (6-mer frequency, TF over GST control)","1.36 fold enrichment (6-mer frequency, TF over GST control)","1.3 fold enrichment (6-mer frequency, TF over GST control)","1.18 fold enrichment (6-mer frequency, TF over GST control)","1.29 fold enrichment (6-mer frequency, TF over GST control)","1.19 fold enrichment (6-mer frequency, TF over GST control)","1.13 fold enrichment (6-mer frequency, TF over GST control)","1.24 fold enrichment (6-mer frequency, TF over GST control)"
CACTTT,"1.18 fold enrichment (6-mer frequency, TF over GST control)","1.38 fold enrichment (6-mer frequency, TF over GST control)","1.17 fold enrichment (6-mer frequency, TF over GST control)","1.29 fold enrichment (6-mer frequency, TF over GST control)","1.3 fold enrichment (6-mer frequency, TF over GST control)","1.34 fold enrichment (6-mer frequency, TF over GST control)","1.35 fold enrichment (6-mer frequency, TF over GST control)","1.28 fold enrichment (6-mer frequency, TF over GST control)","1.14 fold enrichment (6-mer frequency, TF over GST control)","1.3 fold enrichment (6-mer frequency, TF over GST control)"
